Over roughly 33,000 sequences, “E-score (-0.5 to 0.5)” has its median near -0.016; the highest 2% begin near 0.32. The sample holds the highest values, similar sequences and a random draw of the others, so the mix is not that of the screen.
Target: T1, Stp1 (UniProt B3LFK1)
T1 sequence: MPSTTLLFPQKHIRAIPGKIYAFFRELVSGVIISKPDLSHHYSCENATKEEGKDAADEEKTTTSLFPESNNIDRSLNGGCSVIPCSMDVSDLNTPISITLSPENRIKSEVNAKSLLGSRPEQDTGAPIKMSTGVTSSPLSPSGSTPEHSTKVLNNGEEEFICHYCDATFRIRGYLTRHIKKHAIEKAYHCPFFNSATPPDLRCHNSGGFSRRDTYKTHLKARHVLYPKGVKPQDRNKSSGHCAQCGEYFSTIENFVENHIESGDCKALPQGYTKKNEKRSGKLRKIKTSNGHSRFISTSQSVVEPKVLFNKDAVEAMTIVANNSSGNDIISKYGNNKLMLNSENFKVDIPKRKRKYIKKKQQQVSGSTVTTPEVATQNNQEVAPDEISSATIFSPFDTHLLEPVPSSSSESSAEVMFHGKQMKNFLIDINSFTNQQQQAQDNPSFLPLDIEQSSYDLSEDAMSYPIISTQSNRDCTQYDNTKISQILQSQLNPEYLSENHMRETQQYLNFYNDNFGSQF
Experiment: PBM E-score (8-mer binding enrichment) (E-score (-0.5 to 0.5)); higher = stronger / more preferred TF binding
Conditions: protein concentration: 200 nM; construct: GST-full length
Description: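 Universal 'all 10-mer' protein binding microarrays (Agilent AMADID 015681) probed with GST-tagged S. cerevisiae TFs (full-length or DBD) made by in vitro transcription/translation (PURExpress), about 100-200 nM. Bound TF was detected with fluorescent anti-GST. Each ungapped 8-mer (which stands for itself and its reverse complement) is scored by the PBM enrichment score (E-score), a modified Wilcoxon-Mann-Whitney statistic from -0.5 to +0.5, computed with the Universal PBM Analysis Suite. Scale: above 0.35 generally sequence-specific binding.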

Sequence | PBM E-score
CTTGCGCA | 0.223
AATTACTC | 0.144
CAGTGTCA | 0.0177
ACTGTTCC | -0.131
TAGCCGCA | 0.348
CCCGTGGC | 0.046
ACTCGATC | -0.0856
CCGTGCGA | 0.415
CCGAAATA | 0.0974
AAACGCTT | -0.0887
ACCGTGTA | 0.0338
ACGGCTCT | 0.454
ACGCGTCT | -0.112
TGGCTCAA | 0.00085
AACGGCCG | 0.333
GATCCTAA | -0.164
ATAGTGAG | -0.0378
GATCCTAC | -0.1
GGCGCCCA | 0.311
CAGCAGTA | -0.0846
ATTGAGGA | -0.0544
AGCGCGGC | 0.402
GGGCACGA | 0.133

Sequence | PBM E-score
CCGCACGA | 0.27
CGCCTTCC | 0.206
TAAAGTGA | 0.135
AGGCACAG | 0.133
ACATGGCC | 0.147
CGCGCGCG | 0.405
CACCGCTC | -0.0467
TCTCAACA | 0.0271
AACGCCGG | 0.0903
AAAGGCAG | 0.172
AGTATATC | 0.0639
GTGAGCAC | -0.066
ACAAGGCG | 0.38
GCTGCTGA | 0.189
CCGGCATA | -0.183
CCCTGGTC | -0.41
CCGGCTAC | 0.0509
TGGTTACA | -0.0623
CCCGTGCA | 0.0223
ACGCACGC | 0.265
CAAGACGG | -0.0357
CTATGGTA | -0.0844
CCACACTA | 0.127

Sequence | PBM E-score
CCGCGGGC | 0.215
ACTCCAGG | -0.175
AGGCGGCA | 0.369
ACGGCAGC | 0.406
AGGGCATA | 0.128
CAGATTTA | 0.198
CGCCGCTA | 0.299
ACATAGTC | -0.0859
AGGCTCAA | 0.0744
CGTAGGAA | -0.0469
ACCTATGG | -0.0452
TCTTTGCA | 0.165
ACGCCTTA | 0.294
ACGGCCGC | 0.406
AACATAGG | 0.0786
AGGACCAT | -0.113
ACGGCGGG | 0.289
GCGTATGA | 0.09
GCCGTCTA | 0.429
GCGCGCCA | 0.268
AGTTGACC | -0.0773
AAGGAGCT | -0.235
ACGCCTCC | -0.102

Sequence | PBM E-score
GCCGCCGC | 0.424
AGGGGACA | -0.145
CTTGCCGC | 0.309
CACGGCCC | 0.337
ACGGCTAA | 0.377
TACGGCTA | 0.349
AGATAACT | -0.103
AAGCGGCC | 0.282
AAAGTTAA | 0.102
CAACGGGG | -0.104
AGGCACTC | 0.139
CTCCTGCA | -0.244
CGCCGCCG | 0.402
AACCGCCG | 0.324
ACGTATGA | 0.15
GCGGTCCC | -0.16
ATGGGTCA | -0.255
GCCGCATA | 0.457
GAATCTCC | -0.122
CTTAGCCA | 0.13
